Results from PubChem BioAssay (NCI).
Compounds without any hit were thinned out: in the full panel of roughly 79,000, 15% have a hit. No stated cut-off is given here; in the data, active means growth inhibition above about 70%; inactive means the rest.

What was measured:
[1] = NCI Yeast Anticancer Drug Screen. Data for the rad50 strain (AID 155);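 further: 0% = growth of vehicle-only cultures of the same strain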; settings: S. cerevisiae rad50 strain growth inhibition; at 50.0 µM; stronger effect = higher value
How it was run: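 Vehicle-treated cultures provide the reference for the growth inhibition reported for compound-exposed, repair-deficient yeast.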

[2] = NCI Yeast Anticancer Drug Screen. Data for the mec2-1 strain (AID 157); settings: S. cerevisiae mec2-1 strain, at 50.0 µM, stronger effect = higher value
How it was run: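 mec2-1 yeast strain, carrying an alteration in DNA damage repair or cell cycle control, was exposed to compounds; growth inhibition was measured relative to vehicle-treated controls.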

[3] = NCI Yeast Anticancer Drug Screen. Data for the sgs1 mgt1 strain (AID 161);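 further: 0% = growth of cultures given vehicle only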; settings: S. cerevisiae sgs1 mgt1 strain, at 50.0 µM, stronger effect = higher value
How it was run: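 Percent growth inhibition was derived by comparing compound-exposed mutant yeast with vehicle-exposed cultures. The strain carries alterations in DNA damage repair.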

[4] = NCI Yeast Anticancer Drug Screen. Data for the cln2 rad14 strain (AID 165);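 further: 0% = growth equal to vehicle treated cultures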; settings: S. cerevisiae cln2 rad14 strain, at 50.0 µM, stronger effect = higher value
How it was run: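 Yeast carrying cln2 and rad14 alterations (cell cycle control and DNA damage repair) were exposed to compounds. Growth inhibition was measured against vehicle-treated controls.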

[5] = NCI Yeast Anticancer Drug Screen. Data for the bub3 strain (AID 167); settings: S. cerevisiae bub3 mutant strain, at 50.0 µM, stronger effect = higher value
How it was run: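 Mutant yeast screening strain plus compound; vehicle-treated cultures serve as the 0% inhibition reference.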

[6] = NCI Yeast Anticancer Drug Screen. Data for the mlh1 rad18 strain (AID 175); settings: S. cerevisiae mlh1 rad18 strain growth inhibition; at 50.0 µM; stronger effect = higher value
How it was run: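 Growth inhibition of the yeast strain was measured after compound exposure and expressed relative to vehicle-treated controls. The strain carries defined defects in DNA damage repair.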

Measured: growth inhibition

O=c1[nH]c(-c2ccccc2N=NN2CCCCC2)nc2ccccc12
inactive: [1] -4.05% | [2] -2.35% | [3] -2.6% | [4] -11.8% | [5] -4.45% | [6] 1.8%

CCOC(=O)C(CCCBr)(C(=O)OCC)N1C(=O)c2ccccc2C1=O
inactive: [1] 20.8% | [2] -13.3% | [3] 10.9% | [4] 18.2% | [5] 31.8% | [6] 12.6%

O=C1CCC(C(=O)Nc2ccc(Cl)c(Cl)c2)N1 (stereo not given)
inactive: [1] 1.75% | [2] 10.6% | [3] 8.5% | [4] -10.7% | [5] 1.1% | [6] -8.15%

CN1C(=O)C(=O)N2c3ccc(Cl)cc3C3(c4ccccc4)N=CC12O3 (stereo not given)
inactive: [1] 9.3% | [2] 3.05% | [3] 6% | [4] 5% | [5] -8.4% | [6] -3.1%

Cc1ccc(S(=O)(=O)SC(SCC(=O)c2ccc(Br)cc2)C(=O)c2ccc(Br)cc2)cc1 (stereo not given)
inactive: [1] 26.6% | [2] -10.4% | [3] 33.5% | [4] 19.9% | [5] -0.15% | [6] 13.2%

Nc1cc2c(cc1/C=C1\CCNC1=O)OCO2
inactive: [1] -5.65% | [2] -12.1% | [3] -22.2% | [4] -6.6% | [5] -11.8% | [6] -4.85%

CCOC(CNCc1ccncc1)OCC
inactive: [1] -19.8% | [2] -20.3% | [3] -26.8% | [4] 4.9% | [5] -31% | [6] -10.9%

O=C1C=CC(c2ccccc2)(c2ccccc2)O1
inactive: [1] -32.7% | [2] -10.8% | [3] -15.3% | [4] -22.4% | [5] -8.35% | [6] -7.1%

O=c1[nH]c(C(Cl)(Cl)Cl)nc2ccc(Cl)cc12
inactive: [1] -0.3% | [2] 8.6% | [3] -1.95% | [4] 11.8% | [5] -10.1% | [6] -12.1%

C=CCn1c(SC)nc2c(c1=O)CCCC2
inactive: [1] -34.5% | [2] -13.4% | [3] -5.4% | [4] -14.3% | [5] 7.55% | [6] -10.2%

O=C(OCC1OC(Br)CC(OC(=O)c2ccc([N+](=O)[O-])cc2)C1OC(=O)c1ccc([N+](=O)[O-])cc1)c1ccc([N+](=O)[O-])cc1 (stereo not given)
inactive: [1] 6.9% | [2] 9.95% | [3] 18.1% | [4] -22.4% | [5] -8.95% | [6] 35.5%

S=C(S)N(Cc1ccccc1)Cc1ccccc1 (tested in a mixture with another compound)
inactive: [1] 2.85% | [2] 0.7% | [3] 3.7% | [4] -18.8% | [5] 12.8% | [6] -2.05%

O=C(O)c1ccc([N+](=O)[O-])cc1N(c1ccccc1)c1ccccc1
inactive: [1] 27.6% | [2] 29.9% | [3] 40.1% | [4] 22.2% | [5] 29.3% | [6] 54%

CC(=O)Nc1ccc(/C=c2\sc3nnc(CCC(=O)Nc4ccccc4Cl)n3c2=O)cc1
inactive: [1] -16.4% | [2] -17.7% | [3] -20.1% | [4] 7.6% | [5] 7.1% | [6] -9.55%

COC(=O)C(C(C)C(C)[N+](=O)[O-])=P(c1ccccc1)(c1ccccc1)c1ccccc1 (stereo not given)
inactive: [1] 41.7% | [2] 3.4% | [3] 29.5% | [4] 11.2% | [5] -4.95% | [6] 10.8%

CC(C)CC(=O)CC(=O)C(C)(C)C.CC(C)CC(=O)CC(=O)C(C)(C)C.CC(C)CC(=O)CC(=O)C(C)(C)C.CC(C)CC(=O)CC(=O)C(C)(C)C.[Ce]
inactive: [1] 3% | [2] 19% | [3] 55.4% | [4] -16.1% | [5] 2.6% | [6] 47.1%

CC1(C)OC(C)(C)c2c1nnc(-c1cccc([N+](=O)[O-])c1)[n+]2[O-]
inactive: [1] -19.5% | [2] -26.2% | [3] 18.6% | [4] 1.3% | [5] 11.6% | [6] -3.55%

O=[N+]([O-])c1ccc(Cl)cc1N/N=C/c1cccs1
inactive: [1] -46.1% | [2] -40.2% | [3] -40.8% | [4] -9.5% | [5] -30.8% | [6] -31.8%

O=C1CN(C2CCCCC2)CC(=O)N2C(c3ccccc3)CCCN12 (stereo not given)
inactive: [1] 3.3% | [2] -5.4% | [3] 14.7% | [4] 11.8% | [5] 0.55% | [6] -1.85%

c1cc2[nH]snc2c2cncc12
inactive: [1] 12.5% | [2] 9.2% | [3] 0.25% | [4] -19.1% | [5] -24.1% | [6] 6.6%

Cc1ccc(O)c(C(=O)CCCC(=O)c2cc(C)ccc2O)c1
inactive: [1] -4.6% | [2] 7.9% | [3] 7.7% | [4] 12.5% | [5] -8.3% | [6] 4.35%

COc1ccc(C2C(Cl)C(=O)N2NC(=O)c2ccccc2O)cc1 (stereo not given)
inactive: [1] -27.2% | [2] -17.4% | [3] -38.1% | [4] -1.45% | [5] -4.6% | [6] -34.8%

O=C1OCCc2c1[nH]c1ccccc21
inactive: [1] 12.9% | [2] 10.7% | [3] 5.65% | [4] 22.9% | [5] 13.5% | [6] 17.6%

Cn1c(-c2ccccc2)c2c(=O)oc3ccccc3c2c1-c1ccccc1
inactive: [1] -14.6% | [2] 8.8% | [3] 9.55% | [4] 1.8% | [5] 8.25% | [6] 19.1%

O=C1c2cc3c(cc2C(=O)c2[nH]c(=O)ccc21)CCCC3
inactive: [1] 11.5% | [2] 25.9% | [3] 16% | [4] 0.85% | [5] 33.4% | [6] 35.6%

Nc1nc2c(ncn2CC2CCOC2=O)c(=O)[nH]1 (stereo not given)
inactive: [1] -19.1% | [2] -17.9% | [3] -18.7% | [4] 4.4% | [5] -5.85% | [6] -14.8%

O=S(=O)(O)C(CO)c1ccccc1 (stereo not given) (tested in a mixture with another compound)
inactive: [1] 5.75% | [2] 1.5% | [3] -12.9% | [4] -31.2% | [5] -28.7% | [6] 0.9%

Nc1nc(N)c2nc(CNc3ccc(C(=O)NC(CCCNC(=O)c4ccccc4C(=O)O)C(=O)O)cc3)cnc2n1 (stereo not given)
inactive: [1] -14.1% | [2] 30.4% | [3] 7.6% | [4] -28.3% | [5] -37.9% | [6] -9.95%

CCCCNC(=S)/N=C/c1c(O)cc(C)oc1=O
inactive: [1] -16.6% | [2] -25.9% | [3] -24.1% | [4] 2.25% | [5] -14.6% | [6] 2.75%

Cc1ccc(S(=O)(=O)N(CCOc2c3occc3cc3ccc(=O)oc23)CCN(CCN(CCOc2c3occc3cc3ccc(=O)oc23)S(=O)(=O)c2ccc(C)cc2)S(=O)(=O)c2ccc(C)cc2)cc1
inactive: [1] -10.2% | [2] -11.7% | [3] -14.4% | [4] -31.6% | [5] -21.1% | [6] -6.8%

COc1ccc2c(Cl)ccnc2c1OC
inactive: [1] 15.3% | [2] 6.1% | [3] 10.9% | [4] -15% | [5] 23.4% | [6] 21.8%

Cc1ccc(C(=O)/C=C/c2ccc(N(C)C)cc2)cc1
inactive: [1] 38.8% | [2] 1.95% | [3] 34.8% | [4] 30.9% | [5] 29.4% | [6] 43.8%

O=C1C(OC(=O)c2ccccc2)=C(c2ccc(O)cc2)C(=O)C(OC(=O)c2ccccc2)=C1c1ccc(O)cc1
inactive: [1] 24.1% | [2] 0.45% | [3] 5.55% | [4] 9.75% | [5] 17.2% | [6] -44.6%

CCNC1(C(N)=O)CCN(Cc2ccccc2)CC1
inactive: [1] -14.6% | [2] -55.8% | [3] -31.1% | [4] 5.1% | [5] -30.4% | [6] -22.7%

C=CCOc1cc2c(cc1C(C)c1ccc(OC)c(OC)c1)OCO2 (stereo not given)
inactive: [1] 32.9% | [2] -3.2% | [3] 17.3% | [4] 18.4% | [5] 6.25% | [6] 49.2%

Cc1nn(C(N)=S)c(C)c1N=Nc1ccc(O)cc1
inactive: [1] -5.2% | [2] -4.2% | [3] -4.9% | [4] -29.8% | [5] -11.2% | [6] 15.9%

CC1CCN(C(=O)C(c2ccccc2)c2ccccc2)CC1
inactive: [1] 27% | [2] -7.05% | [3] -3.1% | [4] -18.8% | [5] 1.2% | [6] -4.75%

COc1ccc(NC(=O)Nc2cc(Cl)ccc2C)c(Cl)c1
inactive: [1] 0.7% | [2] 36% | [3] 29.8% | [4] -3.35% | [5] 30.4% | [6] 29.9%

C[C@H]1S[C@@H](c2ccc(Cl)cc2Cl)N(NC(=O)c2ccncc2)C1=O
inactive: [1] 57.9% | [2] 45% | [3] 40% | [4] 46.9% | [5] 52.1% | [6] 39.3%

O=c1cc(-c2cccc(OC(F)(F)F)c2)[nH]c2cc3c(cc12)OCO3
inactive: [1] -6.25% | [2] 2.75% | [3] -5.05% | [4] 13.8% | [5] 19.7% | [6] -24.2%
